Our source for the z-score and composite z-score values is PubChem BioAssay.

A short description of experiment [1]: E. coli DRC41 culture turbidity changes, primary screen, E. coli filamentation inducer project, strain DRC41, OD650, 48 h (AID 1152).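 Also: E. coli MC1000 strain DRC41 lacking acrAB efflux pump and sulA.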 Particulars: E. coli DRC41 (acrAB sulA), higher = more signal, called active from +8 up or from −8 down.
Experiment [2] in a line: small-molecule binders of probe aLefty1, primary screen, biochemical, small-molecule microarray, 635/667 nm fluorescence (AID 1153).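 Also: score merges spot fluorescence with signal-to-noise ratio from the scanned slide images.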 Particulars: higher = more signal.
A short description of experiment [3]: PSAC antagonists in infected red cells, primary screen, cell-based, P. falciparum Indochina, OD700, 1 h (AID 1154). Particulars: P. falciparum Indochina infected RBC osmotic lysis, higher = more signal, called active from +8 up or from −8 down.
A short description of experiment [4]: PSAC antagonists in infected red cells, primary screen, cell-based, P. falciparum Indochina, OD700, 2 h (AID 1155).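 Also: lysis reports solute entry through the parasite surface anion channel PSAC; channel blockers reduce lysis of infected cells.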 As to conditions: P. falciparum Indochina infected erythrocytes, osmotic lysis OD700; higher = more signal, called active from +8 up or from −8 down.
Experiment [5] is described as follows: osmotic lysis modulators in infected erythrocytes, primary screen, PSAC antagonist project, cell-based, P. falciparum Indochina, OD700, 3 h (AID 1156). Particulars: higher = more signal, called active from +8 up or from −8 down.
Experiment [6] is described as follows: PSAC antagonists in infected red cells, primary screen, cell-based, P. falciparum Indochina, OD700, 18 h (AID 1157). Particulars: P. falciparum Indochina infected erythrocytes, osmotic lysis OD700, 18 h; higher = more signal, called active from +8 up or from −8 down.
Experiment [7] in a line: modulators of S6 phosphorylation in cells, primary screen, cell-based, A549, cytoblot, luminescence, serum-stimulated (AID 1158).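 Also: serum-stimulated A549 lung adenocarcinoma cells; signal is phosphorylated S6 detected by cytoblot immunostaining with HRP secondary.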 As to conditions: A549 phospho-S6 cytoblot, 5 h, higher = more signal.
The target in experiment [8] is NADPH oxidase 2 (Homo sapiens) (UniProt P04839). The experiment can be described thus: NOX2-dependent H2O2 signal modulators, primary screen, NOX inhibitor project, cell-based, HEK293-NOX2, PMA-stimulated, Amplex Red fluorescence (AID 1159). Also: test concentration not given here. As to conditions: 45 min, higher = more signal, called active from +8 up or from −8 down.
Sequence of NADPH oxidase 2 (Homo sapiens) (P04839 whole entry, looked up): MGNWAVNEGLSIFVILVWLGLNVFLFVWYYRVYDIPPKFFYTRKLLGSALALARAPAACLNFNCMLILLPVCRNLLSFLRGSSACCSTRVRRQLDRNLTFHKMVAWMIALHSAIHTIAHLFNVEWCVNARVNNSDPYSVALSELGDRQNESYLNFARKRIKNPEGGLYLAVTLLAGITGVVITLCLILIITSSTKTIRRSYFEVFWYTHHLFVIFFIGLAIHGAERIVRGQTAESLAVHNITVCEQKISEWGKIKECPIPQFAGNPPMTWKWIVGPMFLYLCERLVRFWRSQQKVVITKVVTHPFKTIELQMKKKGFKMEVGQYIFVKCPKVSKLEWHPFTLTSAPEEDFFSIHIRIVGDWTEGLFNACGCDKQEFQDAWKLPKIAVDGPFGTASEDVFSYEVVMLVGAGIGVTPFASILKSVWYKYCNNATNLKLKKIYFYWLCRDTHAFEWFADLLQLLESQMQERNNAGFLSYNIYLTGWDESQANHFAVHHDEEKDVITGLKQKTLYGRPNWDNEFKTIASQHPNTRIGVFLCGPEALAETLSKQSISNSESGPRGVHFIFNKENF
In experiment [9] the target is NADPH oxidase 4 (Homo sapiens) (UniProt Q9NPH5). The experiment can be described thus: NOX4-dependent H2O2 signal modulators, primary screen, NOX inhibitor project, cell-based, HEK293-NOX4, tetracycline-induced, Amplex Red fluorescence (AID 1160). As to conditions: 45 min, higher = more signal, called active from +8 up or from −8 down.
Sequence of NADPH oxidase 4 (Homo sapiens) (Q9NPH5 whole entry, looked up): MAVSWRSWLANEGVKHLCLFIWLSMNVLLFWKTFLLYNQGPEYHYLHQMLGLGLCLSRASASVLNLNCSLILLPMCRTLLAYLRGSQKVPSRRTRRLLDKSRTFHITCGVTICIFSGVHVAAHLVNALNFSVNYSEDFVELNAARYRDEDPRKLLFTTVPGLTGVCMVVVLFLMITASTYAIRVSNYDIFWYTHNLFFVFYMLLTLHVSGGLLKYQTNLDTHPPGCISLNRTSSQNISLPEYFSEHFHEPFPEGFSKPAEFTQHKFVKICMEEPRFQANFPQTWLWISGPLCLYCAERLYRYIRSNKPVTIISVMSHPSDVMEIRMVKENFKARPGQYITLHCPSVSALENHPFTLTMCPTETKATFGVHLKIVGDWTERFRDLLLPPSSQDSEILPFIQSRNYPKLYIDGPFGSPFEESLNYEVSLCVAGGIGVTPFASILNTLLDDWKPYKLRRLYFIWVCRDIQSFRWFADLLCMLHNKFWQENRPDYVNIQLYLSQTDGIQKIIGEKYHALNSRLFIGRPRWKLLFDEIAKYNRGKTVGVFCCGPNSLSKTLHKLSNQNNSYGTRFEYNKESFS
Experiment [10] addresses NADPH oxidase 5 (Homo sapiens) (UniProt Q96PH1). The experiment can be described thus: NOX5-dependent H2O2 signal modulators, primary screen, NOX inhibitor project, cell-based, HEK293-NOX5, Amplex Red fluorescence (AID 1161). As to conditions: HEK293-NOX5, ionomycin, 45 min, higher = more signal.
Experiment [11] can be described thus: A549 cell viability effects, profiling panel, calcein-AM fluorescence, 48 h, basal (AID 1162). Also: test concentration not given here. Particulars: higher = more signal.
Experiment [12] in a line: adipocyte viability effects, profiling panel, cell-based, 3T3-L1 adipocytes, calcein-AM fluorescence, 48 h, basal (AID 1163). Also: test concentration not given here. Particulars: 3T3-L1 adipocytes viability, higher = more signal.
Experiment [13] is described as follows: HepG2 cell viability effects, profiling panel, calcein-AM fluorescence, 48 h, basal (AID 1164). Also: test concentration not given here. As to conditions: higher = more signal.
Experiment [14] in a line: MM1S cell viability effects, profiling panel, calcein-AM fluorescence, 48 h, basal (AID 1165).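 Also: viability of MM1S multiple myeloma cells under basal unstimulated conditions; test concentration not given here.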 Particulars: higher = more signal.
A short description of experiment [15]: basal RPMI8226 viability, no added stimulus, profiling panel, cell-based, calcein-AM fluorescence, 48 h, PK04 Diversity Set (AID 1166).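 Also: cells grown under basal conditions without added stimulus; test concentration not given here.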 Particulars: RPMI8226 myeloma viability, higher = more signal.
The nature of experiment [16]: basal HepG2 mitochondrial membrane potential changes, profiling panel, cell-based, JC-1 fluorescence, 24 h, 100 nL compound (AID 1167). Also: test concentration not given here. As to conditions: higher = more signal.
The nature of experiment [17]: basal 3T3-L1 adipocyte mitochondrial potential changes, profiling panel, cell-based, JC-1 fluorescence, 3T3-L1 adipocytes, 24 h, 100 nL compound (AID 1168). Also: test concentration not given here. As to conditions: JC-1 mitochondrial fluorescence, higher = more signal, called active from +8 up or from −8 down.
A short description of experiment [18]: basal RPMI8226 mitochondrial membrane potential changes, profiling panel, cell-based, JC-1 fluorescence, 24 h, 100 nL compound (AID 1169). Also: test concentration not given here. As to conditions: RPMI8226 myeloma, JC-1 mitochondrial potential fluorescence, higher = more signal.
Experiment [19] can be described thus: basal MM1S mitochondrial membrane potential changes, profiling panel, cell-based, JC-1 fluorescence, 24 h, 100 nL compound (AID 1170). Also: test concentration not given here. Particulars: higher = more signal.
Experiment [20] is described as follows: A549 lung cancer cell viability effects, profiling panel, resazurin fluorescence, 24 h, PK04 Diversity Set (AID 1171). Also: test concentration not given here. Particulars: higher = more signal, called active from +8 up or from −8 down. A general note: Alamar Blue is a resazurin reagent that responds to reducing activity.

Each structure is given as a SMILES string. Activity calls are given as the source filed them.

Sequence of NADPH oxidase 5 (Homo sapiens) (Q96PH1 whole entry, looked up): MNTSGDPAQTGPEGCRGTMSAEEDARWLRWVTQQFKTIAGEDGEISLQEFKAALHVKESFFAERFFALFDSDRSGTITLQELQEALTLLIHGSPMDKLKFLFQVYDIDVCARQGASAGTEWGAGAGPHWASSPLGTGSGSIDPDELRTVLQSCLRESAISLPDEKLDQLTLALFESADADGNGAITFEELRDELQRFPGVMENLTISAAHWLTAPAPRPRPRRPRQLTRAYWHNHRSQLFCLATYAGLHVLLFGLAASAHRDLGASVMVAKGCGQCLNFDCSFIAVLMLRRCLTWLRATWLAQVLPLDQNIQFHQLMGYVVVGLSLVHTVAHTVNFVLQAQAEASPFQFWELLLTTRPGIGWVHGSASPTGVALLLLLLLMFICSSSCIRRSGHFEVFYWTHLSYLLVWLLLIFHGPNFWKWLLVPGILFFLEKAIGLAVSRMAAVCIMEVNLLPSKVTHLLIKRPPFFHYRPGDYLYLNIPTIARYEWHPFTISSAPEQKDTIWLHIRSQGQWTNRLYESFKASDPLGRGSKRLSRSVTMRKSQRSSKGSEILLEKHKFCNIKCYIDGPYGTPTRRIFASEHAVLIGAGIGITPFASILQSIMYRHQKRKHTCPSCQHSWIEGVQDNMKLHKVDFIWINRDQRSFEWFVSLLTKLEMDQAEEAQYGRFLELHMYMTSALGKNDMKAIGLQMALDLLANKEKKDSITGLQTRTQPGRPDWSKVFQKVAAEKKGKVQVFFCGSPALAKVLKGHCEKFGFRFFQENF

For the compound `COc1ccc([Si](C)(C)[C@@H]2[C@@H](CCO)O[C@]3(C(=O)N(Cc4ccccc4)c4ccc(N5C(=O)c6ccccc6Oc6ccccc65)cc43)[C@H]2C)cc1`, the z-score is 1.02 (inactive) in experiment [1]; 2.11 (inactive) in experiment [3]; 1.37 (inactive) in experiment [4]; 0.0898 (inactive) in experiment [5]; 0.718 (inactive) in [6]; 0.656 in [7]. Also, the z-score was 0.212 (inactive) in [8]; 1.64 (inactive) in experiment [9]; 2.23 in [10]; -1.47 in experiment [11]; -0.0095 in experiment [12]; -1.96 in experiment [13]. In addition, the z-score in [14] is -1.77; in experiment [15] it was -2.66; in [16], -0.871; in [17], -0.735 (inactive); in experiment [18], -0.848; in experiment [19] it was -1.36. For the same compound, the z-score in experiment [20] is -1.07 (inactive). The composite z-score in experiment [2] was 0.0962.

`COc1ccc(CCNC(=O)[C@@]2(Sc3ccc(C)cc3)CC(=O)N(Cc3cc(C(F)(F)F)cc(C(F)(F)F)c3)[C@@H]2c2ccc(CO)cc2)cc1`: the z-score in experiment [1] was -0.601 (inactive); in experiment [3], 1.54 (inactive); in [4] it was 0.518 (inactive); in experiment [5] it was 0.0927 (inactive); in [6] it was -0.0392 (inactive); in experiment [7], 0.0684. The z-score in experiment [8] is -0.626 (inactive); in experiment [9] it was 0.539 (inactive); in [10], 1.02; in [11], -0.147; in [12] it was 0.7; in experiment [13] it was -0.29. Also, the z-score is -0.305 in [14]; -0.24 in experiment [15]; 0.016 in experiment [16]; -0.563 (inactive) in experiment [17]; 1.15 in [18]; -0.145 in experiment [19]. Also, the z-score in [20] is 0.423 (inactive). In experiment [2], the composite z-score is 0.469.

In the case of `CO[C@H]1O[C@H](CO)[C@@H](OC(=O)Nc2ccccc2)[C@@H]2OC(=O)[C@H](Cc3ccccc3)C/C=C/C[C@@H](Cc3ccccc3)C(=O)O[C@@H]12`, the z-score in experiment [1] is 0.863 (inactive); in experiment [3], 10.1 (active); in [4], 0.342 (inactive); in experiment [5] it was -1.91 (inactive); in experiment [6], -0.681 (inactive); in experiment [7] it was 1.31. In addition, the z-score in experiment [8] was -3.35 (inactive); in experiment [9] it was -0.599 (inactive); in [10] it was -1.57; in experiment [11] it was -0.152; in experiment [12] it was 0.385; in [13], 0.358. The z-score is -1.22 in experiment [14]; -2.46 in [15]; -0.928 in experiment [16]; 0.799 (inactive) in experiment [17]; -0.865 in experiment [18]; -1.45 in [19]. In experiment [20], the z-score is -2.94 (inactive). In experiment [2], the composite z-score was found to be 0.302.

Consider `COCCCNC(=O)[C@@H]1c2ccccc2C(=O)N(Cc2cc(C(F)(F)F)cc(C(F)(F)F)c2)[C@H]1c1ccc(CO)cc1`, for which the z-score in [1] was 0.144 (inactive); in experiment [3] it was 1.58 (inactive); in experiment [4] it was -0.0915 (inactive); in [5], 0.532 (inactive); in [6], 0.254 (inactive); in experiment [7], -0.348. Also, the z-score was 0.175 (inactive) in [8]; 0.414 (inactive) in experiment [9]; 1.54 in experiment [10]; 0.301 in [11]; -0.458 in experiment [12]; 0.519 in experiment [13]. For the same compound, the z-score is 0.514 in experiment [14]; -1.74 in [15]; 0.983 in experiment [16]; 0.385 (inactive) in [17]; -0.992 in [18]; 0.636 in experiment [19]. The z-score in [20] is -0.266 (inactive). This compound came in with a composite z-score in experiment [2] of 1.24.

Regarding `Cc1ccc(F)cc1S(=O)(=O)N[C@@H]1CCN(Cc2ccc3[nH]ccc3c2)C1`, the z-score in experiment [1] was -5.9 (inactive); in [3], 3.05 (inactive); in experiment [4], 0.843 (inactive); in experiment [5], 0.255 (inactive); in [6] it was 0.673 (inactive); in experiment [7], -0.0977. Further, the z-score was -0.163 (inactive) in experiment [8]; -1.11 (inactive) in [9]; -1.96 in experiment [10]; 0.173 in experiment [11]; -0.939 in experiment [12]; -0.696 in experiment [13]. In addition, the z-score is -3.43 in experiment [14]; -1.63 in [15]; -1.33 in [16]; -0.261 (inactive) in experiment [17]; 0.321 in experiment [18]; -1.34 in experiment [19]. Moreover, in experiment [20], the z-score is -0.0035 (inactive). Besides, the composite z-score in experiment [2] was -0.238.

For the compound `NCCCC[C@@H]1NC(=O)[C@H]2C[C@@H](C(=O)NCc3ccc(F)cc3)[C@@H](c3cccc(OCCO)c3)N2C1=O`, the z-score in [1] was -0.405 (inactive); in experiment [3] it was -0.591 (inactive); in experiment [4] it was 0.157 (inactive); in experiment [5], -0.805 (inactive); in [6] it was 0.274 (inactive); in experiment [7] it was -0.325. Moreover, the z-score is 1.88 (inactive) in [8]; 0.647 (inactive) in experiment [9]; 0.582 in experiment [10]; 0.172 in experiment [11]; -0.716 in experiment [12]; 1.13 in experiment [13]. Moreover, the z-score was -0.893 in experiment [14]; -0.259 in [15]; -2.23 in experiment [16]; 0.13 (inactive) in experiment [17]; -0.968 in experiment [18]; -0.894 in experiment [19]. In addition, the z-score in [20] is 0.858 (inactive). The same compound returned a composite z-score in [2] of 0.254.

Take `C=CC[C@]1(C(=O)N(C)C)COC(c2ccc(OCCCO)cc2)=N1`: the z-score is -2.4 (inactive) in experiment [1]; 8.04 (active) in experiment [3]; 0.627 (inactive) in experiment [4]; 2.32 (inactive) in experiment [5]; 0.0256 (inactive) in experiment [6]; 0.116 in experiment [7]. The z-score was -0.898 (inactive) in experiment [8]; -0.581 (inactive) in [9]; -2.06 in [10]; 0.345 in experiment [11]; 0.911 in experiment [12]; -0.8 in [13]. In addition, the z-score is -0.424 in [14]; 0.304 in experiment [15]; -1.26 in experiment [16]; -0.133 (inactive) in experiment [17]; -0.676 in experiment [18]; 1.23 in experiment [19]. Moreover, the z-score in experiment [20] is -0.497 (inactive). This compound also yielded a composite z-score in experiment [2] of 0.0087.

In the case of `COc1ccc([Si](C)(C)[C@H]2[C@H](CCO)O[C@@]3(C(=O)N(Cc4ccccc4)c4ccc(N(C=O)c5ccccc5)cc43)[C@@H]2C)cc1`, the z-score was 0.352 (inactive) in [1]; 5.68 (inactive) in [3]; 2.52 (inactive) in [4]; 1.12 (inactive) in [5]; 1.28 (inactive) in [6]; 0.456 in experiment [7]. For the same compound, the z-score is -0.98 (inactive) in experiment [8]; 0.184 (inactive) in experiment [9]; 1.23 in experiment [10]; -0.108 in experiment [11]; 0.288 in [12]; -3.3 in [13]. Besides, the z-score is -0.622 in experiment [14]; -2.82 in experiment [15]; 0.553 in experiment [16]; -0.00912 (inactive) in [17]; -0.914 in [18]; -1.27 in [19]. In addition, the z-score in [20] is -1.25 (inactive). In experiment [2], the composite z-score is 0.0927.
